# Assay outcomes as filed in PubChem.
# NPR1 antag: Natriuretic polypeptide receptor (hNpr1) antagonism - Primary qHTS | HEK293 hNpr1 GloSensor cGMP, ANP-stimulated luminescence | actives 1.6% (n = 76,000) | Potency, µM (top dose mostly 46.3 µM), for inactives: at the highest dose activity change, negative = inhibition, hits mostly inhibitors; also: % is scaled to controls: 0 for no effect and ±100 for the full control effect; nearly all actives have a fitted effect of over 60% in size
#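 Compound pre-incubated 30 min at room temperature on GloSensor-loaded HEK293 cells stably carrying hNpr1 and the pGS-40F cGMP biosensor. Stimulation uses hNppA at 0.1 nM final; luminescence is taken at baseline and 20 min post-agonist.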
# GPT2 inhibitor: Primary qHTS assay for inhibitors of Glutamate pyruvate transaminase 2 (GPT2); Alanine aminotransferase 2 (Homo sapiens), Q8TD30; Recombinant GPT2, coupled pyruvate oxidase/HRP Amplex Red fluorescence; Potency, µM (top dose mostly 57.7 µM), without a hit: at the highest dose activity change, negative = inhibition, hits mostly inhibitors; actives 0.25% (n = 100,000); AID 1671188, 2021; active = well fitted inhibition curve with a large enough effect; inconclusive = small, poorly fitted or top-dose-only effect; also: % is scaled to controls: 0 for no effect and ±100 for the full control effect; nearly all actives have a fitted effect of over 60% in size
#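 Fluorescence read-out: pyruvate from GPT2 turnover coupled to pyruvate oxidase, HRP and Amplex Red (0.2mM ThPP, 0.2U/mL PO and HRP, 50uM Amplex final). Substrates 250uM a-KG, 2mM L-alanine; enzyme 10ng/uL; 30 min RT.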
# Npr1 antag conf: Natriuretic polypeptide receptor (hNpr1) antagonism - Confirmation; Potency, µM (series often up to 57.6 µM), inactives show at the top dose activity change, negative = inhibition, usual class: inhibitors; shares compounds with NPR1 antag; actives 76% (n = 1,400); HEK293 hNpr1 cGMP GloSensor luminescence, ANP-stimulated; also: nearly all actives have a fitted effect of over 70% in size
# NPR2 antag: Natriuretic polypeptide receptor (hNpr2) antagonism - Subtype selectivity assay | shares compounds with NPR1 antag | HEK293 hNpr2 GloSensor cGMP luminescence, CNP-stimulated | Potency, µM (series often up to 57.6 µM), for inactives: at the highest dose activity change, negative = inhibition, usual class: inhibitors | actives 67% (n = 1,400); also: nearly all actives have a fitted effect of over 70% in size
# FLuc inh counter: Natriuretic polypeptide receptor (hNpr1) antagonism - Confirmation firefly luciferase (FLuc) inhibition counterscreen. shares compounds with NPR1 antag. purified FLuc enzyme, luminescence, Km substrate. Potency, µM (series often up to 57.6 µM), inactives show at the top dose activity change, negative = inhibition, usual class: inhibitors. actives 0.7% (n = 1,400). AID 1347047, 2019; active = well fitted inhibition curve with a large enough effect; inconclusive = small, poorly fitted or top-dose-only effect; also: 0% is about no effect
# Target sequence (P08659 whole entry, looked up): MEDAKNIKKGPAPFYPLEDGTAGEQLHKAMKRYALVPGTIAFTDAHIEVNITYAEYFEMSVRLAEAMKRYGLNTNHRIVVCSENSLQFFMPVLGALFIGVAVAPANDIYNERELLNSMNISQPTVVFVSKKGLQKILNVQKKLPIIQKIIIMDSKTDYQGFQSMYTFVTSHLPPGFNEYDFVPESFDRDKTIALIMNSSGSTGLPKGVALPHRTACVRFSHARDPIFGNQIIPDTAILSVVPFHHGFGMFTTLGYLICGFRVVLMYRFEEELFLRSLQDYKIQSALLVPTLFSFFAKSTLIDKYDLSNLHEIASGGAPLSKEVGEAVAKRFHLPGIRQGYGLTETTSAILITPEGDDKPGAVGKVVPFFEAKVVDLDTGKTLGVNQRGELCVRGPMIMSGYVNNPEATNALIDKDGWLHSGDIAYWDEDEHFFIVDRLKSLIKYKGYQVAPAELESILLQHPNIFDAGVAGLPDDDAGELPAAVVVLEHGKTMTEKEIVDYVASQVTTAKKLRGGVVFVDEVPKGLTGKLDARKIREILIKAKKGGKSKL
# GloSensor ctrl: Natriuretic polypeptide receptor (hNpr1) antagonism - Counterscreen GloSensor control cell line; shares compounds with NPR1 antag; HEK293 GloSensor cGMP, SNP-stimulated, luminescence; Potency, µM (titrated, usually from 57.6 µM), without a hit: at the highest dose activity change, negative = inhibition, usual class: inhibitors; actives 69% (n = 1,400); AID 1347051, 2019; also: % is scaled to controls: 0 for no effect and ±100 for the full control effect; nearly all actives have a fitted effect of over 70% in size
# * hit, by the source's call; i = inactive; u = inconclusive; x = no result shown; [ ] = dose if it differs, or a comment. This is one part of a sample in which hits are shown more often than they occur. Unless noted, calls follow the shape of the full dose curve. Potency is read from the fitted curve at half-maximal effect.
SMILES,NPR1 antag,GPT2 inhibitor,Npr1 antag conf,NPR2 antag,FLuc inh counter,GloSensor ctrl
O=C1CCC2(C(=O)N3CCOCC3)CCCC=C2N1c1ccccc1 (stereo not drawn),x,i,x,x,x,x
CCOC(=O)C1(Cc2ccccc2F)CCCN(C(=O)c2cnn(CC)c2)C1 (stereo not drawn),1%,-4%,x,x,x,x
COc1ccc(C(=O)N2CCC(Cc3nc(-c4ccccc4)no3)CC2)cc1OC,2.8µM*,5%,5.4µM*,6.9µM*,1%,5.4µM*
COc1ccccc1Nc1ccnc(N2CCC(NC(=O)c3ccc(Cl)nc3)CC2)n1,x,-12%,x,x,x,x
COCCOc1ccc2c(n1)CCN(C(=O)CC1CCCC1)C2,-7%,i,x,x,x,x
COc1ccc(C(=O)N2CCC3(CC2)N=C(c2ccc(Cl)cc2)NO3)cc1,10µM*,i,17µM*,19µM*,-13%,9.7µM*
COc1ccc(C(=O)N2CCC(Cc3nc(-c4ccc(F)cc4)no3)CC2)c(OC)n1,2.8µM*,i,3.4µM*,4.8µM*,-2%,4.8µM*
COc1cccc(C(=O)N2CCCC2C(=O)N2CCC(N3Cc4ccccc4C3=O)CC2)c1 (stereo not drawn),x,i,x,x,x,x
O=C(c1ccc(F)cc1Cl)N1CCC(Cc2nc(-c3ccc(F)cc3)no2)CC1,3.2µM*,i,3.1µM*,3.1µM*,4%,3.1µM*
CC(=O)c1ccc(NC(=O)O[C@@H]2CO[C@H]3[C@@H]2OC[C@@H]3NC(=O)Nc2ccc(Oc3ccccc3)cc2)cc1,u,0%,x,x,x,x
COc1ccc(-c2noc(CC3CCN(C(=O)c4cc(F)ccc4Cl)CC3)n2)cc1,10µM*,i,12µM*,14µM*,0%,11µM*
CN(Cc1cc2n(n1)CCNC2)Cc1cnc(-c2ccccc2)s1,-1%,-8%,x,x,x,x
O=C1Nc2ccccc2CN(CC2CCCCC2)C12CCNCC2,x,-10%,19µM*,6.1µM*,3%,-21%
COc1ccc(F)cc1Nc1cnc2ccc(N(C)Cc3cccnc3)nn12,7.9µM*,u,25µM*,25µM*,-5%[86.2 µM],18µM*
Cc1ccccc1-c1cnc2[nH]cc(CC(=O)NCc3ccco3)c2c1,32µM*,-5%[88.5 µM],35µM*,31µM*,1%[86.2 µM],25µM*
C=CCNC(=O)c1coc(COc2ccc3ccc(OC)cc3c2)n1,10µM*,i,24µM*,22µM*,-11%,22µM*
O=C(c1ccncc1)N1CC(Oc2ccc(-c3noc(-c4ccccc4)n3)cc2)C1,-20%,-14%,x,x,x,x
CCN(Cc1ccccc1)C(=O)[C@@]12CCCC[C@H]1N(CCOC)C(=O)CC2,-12%,5%,x,x,x,x
Cc1ccc(NC(=O)C2CCCN(c3ccnc4ccnn34)C2)cc1 (stereo not drawn),x,-18%,x,x,x,x
CCC(CC)C(=O)N[C@H]1CO[C@H]2[C@@H]1OC[C@H]2OC(=O)Nc1ccccc1,0%[70.6 µM],-29%[88.5 µM],x,x,x,x
O=C(Nc1ccc(Oc2ccccc2)cc1)O[C@@H]1CO[C@H]2[C@@H]1OC[C@@H]2NCC1CCCCC1,u,-5%,22µM*,17µM*,-1%,22µM*
COc1ccccc1CN1CCc2nc(C(=O)N3CCOCC3)oc2CC1,-6%[70.6 µM],i,x,x,x,x
OCC1CCCN(c2ccc(-c3nc(-c4cccc(C(F)(F)F)c4)no3)cn2)C1 (stereo not drawn),14µM*,-10%,14µM*,17µM*,u,17µM*
N#Cc1ccc(CN2CCCC3(CC(c4cccc(C(F)(F)F)c4)=NO3)C2)cc1 (stereo not drawn),u,0%,x,x,x,x
Cc1nc(CN2C[C@H](C(=O)Nc3cccc(Cl)c3)C[C@@H]2c2ccc(F)cc2)cs1,u,3%[88.5 µM],x,x,x,x
SMILES,NPR1 antag,GPT2 inhibitor,Npr1 antag conf,NPR2 antag,FLuc inh counter,GloSensor ctrl
O=C(NCC1CCCN(C(=O)c2ccsc2)C1)c1ccc(-c2ccccc2)cc1 (stereo not drawn),u,i,x,x,x,x
O=C(c1ccncc1)N1CC2CCC(C1)N2Cc1ccc(-c2cncnc2)cc1,x,i,x,x,x,x
CCc1ccc(C(=O)N2CCCC(c3noc(-c4cc5c(=O)[nH]c(C)cn5n4)n3)C2)cc1 (stereo not drawn),23%,i,x,x,x,x
O=C(NC[C@H]1Cn2c(-c3ccccc3)cnc2CO1)C1CCOCC1,0%[70.6 µM],3%[88.5 µM],x,x,x,x
CC1=NS(=O)(=O)N(C)C=C1C(=O)OCc1nc(-c2ccc(F)cc2)no1,11µM*,2%,22µM*,22µM*,-5%,22µM*
Cc1cccc(NC(=O)c2ccc(CN3C(=O)NC4(CCOCC4)C3=O)cc2)c1,-25%,i,x,x,x,x
Cc1cnc(C(=O)N2CCOc3ccc(CN4CCCCCC4)cc3C2)cn1,2%,i,x,x,x,x
Cc1ncc(-c2ccc(F)c3cccnc23)nc1C,5%,-4%[11.5 µM],x,x,x,x
O=C(O)c1ccnc(-c2ccnc(NCc3noc(C4CCCC4)n3)n2)c1,5%,i,x,x,x,x
O=C1NCCCCCCN(Cc2cccc(F)c2)[C@H]2C[C@H](C(=O)N3CCc4ccccc4C3)C[C@@H]12,16µM*,4%,u,u,0%,-13%
Cc1cc(C(=O)N2CCC(F)(c3nc(-c4ccncc4)no3)CC2)n(C)n1,11µM*,i,27µM*,31µM*,2%,27µM*
CN(C)S(=O)(=O)N1CC[C@@H]2C(=O)NCCCCCCN(Cc3ccncc3)[C@@H]2C1,-1%,i,x,x,x,x
Cc1nn2c(c1-c1ccccc1OCc1ccccc1)N(Cc1ccc(OCC(=O)O)cc1)CCC2,0%,i,x,x,x,x
Cc1ccc(CCNC(=O)C2CCN(c3cc(C(F)(F)F)nc(C)n3)CC2)cc1,-23%,-6%,x,x,x,x
CCn1ncc(N2CCC(NC(=O)C(C)(C)C)CC2)cc1=O,10%,u,x,x,x,x
